# Reference: PubChem BioAssay AID1159580 (chemical genetic matrix, 2015)
# Out of some 5,500 compounds screened, about 2,000 (36%) were called active. About 18% were inconclusive and are not listed. Some of the results follow. Unmarked numbers belong to inactive results. No stated cut-off is given here; in the data, active means normalized growth mostly below about 0.91 (no sharp cut-off); inconclusive means no clear call, values can overlap the other calls; inactive means mostly above about 0.92.
# Assay: chemical genetic growth profiling, strain panel (AID 1159580);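 further: tested at 20 µM; growth read once vehicle control cultures reached saturation at 30 °C; 1 = growth at the plate median or of vehicle wells; lower values mean less growth of the strain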
# Conditions: S. cerevisiae deletion strains, growth OD
compound,measurement,setting,value
CNCCC(Oc1ccccc1C)c1ccccc1 (configuration not stated),normalized growth,"locus YAL040C, strain CLN3, active compounds read low",0.978
same,normalized growth,"locus YCL061C, strain MRC1 (second series), active compounds read low",0.995
same,normalized growth,"locus YDR150W, strain NUM1, active compounds read low",0.994
same,normalized growth,"locus YDR363W, strain ESC2, active compounds read low",0.968
same,normalized growth,"locus YER002W, strain NOP16, active compounds read low",0.995
same,normalized growth,"locus YMR263W, strain SAP30, active compounds read low",0.982
same,normalized growth,"locus YMR307W, strain GAS1, active compounds read low",0.971
same,normalized growth,"locus YNL128W, strain TEP1, active compounds read low",1.05
same,normalized growth,"locus YNL153C, strain GIM3, active compounds read low",0.984
same,normalized growth,"locus YNL175C, strain NOP13, active compounds read low",1.04
same,normalized growth,"locus YNL197C, strain WHI3, active compounds read low",1.02
same,normalized growth,"locus YNL224C, strain SQS1, active compounds read low",1.08
same,normalized growth,"locus YNL322C, strain KRE1, active compounds read low",0.96
same,normalized growth,"locus YOR083W, strain WHI5 (second series), active compounds read low",1
same,normalized growth,"locus YPL055C, strain LGE1, active compounds read low",0.984
same,normalized growth,"locus YPL241C, strain CIN2, active compounds read low",1
C/C(=N/NC(N)=S)c1csc(-c2ccccc2)n1,normalized growth,"locus YAR019C, strain CDC15, active compounds read low",0.917
same,normalized growth,"locus YBL105C, strain PKC1, active compounds read low",0.947
same,normalized growth,"locus YBR135W, strain CKS1, active compounds read low",0.948
same,normalized growth,"locus YBR136W, strain MEC1, active compounds read low",0.941
same,normalized growth,"locus YBR160W, strain CDC28, active compounds read low",0.942
same,normalized growth,"locus YDL017W, strain CDC7, active compounds read low",0.962
same,normalized growth,"locus YDL028C, strain MPS1, active compounds read low",0.948
same,normalized growth,"locus YDL101C, strain DUN1, active compounds read low",0.931
same,normalized growth,"locus YDL108W, strain KIN28, active compounds read low",0.942
same,normalized growth,"locus YDL132W, strain cdc53, active compounds read low",0.942
same,normalized growth,"locus YDL214C, strain PRR2, active compounds read low",0.834
same,normalized growth,"locus YDR052C, strain DBF4, active compounds read low",0.944
same,normalized growth,"locus YDR054C, strain cdc34, active compounds read low",0.898
same,normalized growth,"locus YDR226W, strain ADK1, active compounds read low",0.961
same,normalized growth,"locus YDR477W, strain SNF1, active compounds read low",0.816
same,normalized growth,"locus YER123W, strain YCK3, active compounds read low",0.698
same,normalized growth,"locus YER133W, strain GLC7, active compounds read low",0.791
same,normalized growth,"locus YFL009W, strain cdc4, active compounds read low",0.913
same,normalized growth,"locus YFL029C, strain CAK1, active compounds read low",0.935
same,normalized growth,"locus YFR003C, strain YPI1, active compounds read low",0.948
same,normalized growth,"locus YFR019W, strain FAB1, active compounds read low",0.895
same,normalized growth,"locus YFR028C, strain CDC14, active compounds read low",0.936
same,normalized growth,"locus YGR040W, strain KSS1, active compounds read low",0.823
same,normalized growth,"locus YGR052W, strain FMP48, active compounds read low",0.96
same,normalized growth,"locus YGR092W, strain DBF2, active compounds read low",0.545
same,normalized growth,"locus YHR030C, strain SLT2, active compounds read low",1.46 [resistant] (active)
same,normalized growth,"locus YHR079C, strain IRE1, active compounds read low",0.663
same,normalized growth,"locus YHR082C, strain KSP1, active compounds read low",1.19
same,normalized growth,"locus YHR205W, strain SCH9, active compounds read low",0.978
same,normalized growth,"locus YIL147C, strain SLN1, active compounds read low",0.937
same,normalized growth,"locus YJL095W, strain BCK1, active compounds read low",0.993
same,normalized growth,"locus YJL128C, strain PBS2, active compounds read low",1.02
same,normalized growth,"locus YJL157C, strain FAR1, active compounds read low",0.802
same,normalized growth,"locus YJR016C, strain ILV3, active compounds read low",0.935
same,normalized growth,"locus YJR066W, strain TOR1 (second series), active compounds read low",0.625
same,normalized growth,"locus YJR066W, strain TOR1, active compounds read low",1.01
same,normalized growth,"locus YKL048C, strain ELM1, active compounds read low",0.948
same,normalized growth,"locus YKL067W, strain YNK1, active compounds read low",0.864
same,normalized growth,"locus YKL101W, strain HSL1, active compounds read low",0.886
same,normalized growth,"locus YKL193C, strain SDS22, active compounds read low",0.932
same,normalized growth,"locus YKL203C, strain TOR2, active compounds read low",0.852
same,normalized growth,"locus YLR113W, strain HOG1, active compounds read low",0.964
same,normalized growth,"locus YLR133W, strain CKI1, active compounds read low",0.863
same,normalized growth,"locus YLR403W, strain SFP1, active compounds read low",0.717
same,normalized growth,"locus YML070W, strain DAK1, active compounds read low",0.884
same,normalized growth,"locus YMR001C, strain CDC5, active compounds read low",0.935
same,normalized growth,"locus YMR205C, strain PFK2 (second series), active compounds read low",0.883
same,normalized growth,"locus YMR277W, strain FCP1, active compounds read low",0.914
same,normalized growth,"locus YNL006W, strain LST8, active compounds read low",0.949
same,normalized growth,"locus YNL020C, strain ARK1, active compounds read low",0.846
same,normalized growth,"locus YNL161W, strain CBK1, active compounds read low",0.925
same,normalized growth,"locus YNL183C, strain NPR1, active compounds read low",0.883
same,normalized growth,"locus YNL207W, strain RIO2, active compounds read low",0.931
same,normalized growth,"locus YNL222W, strain SSU72, active compounds read low",0.925
same,normalized growth,"locus YNL307C, strain MCK1 (second series), active compounds read low",0.754
same,normalized growth,"locus YOL078W, strain AVO1, active compounds read low",0.92
same,normalized growth,"locus YOL136C, strain PFK27, active compounds read low",0.837
same,normalized growth,"locus YOR061W, strain CKA2, active compounds read low",0.829
same,normalized growth,"locus YOR119C, strain RIO1, active compounds read low",0.823
same,normalized growth,"locus YOR231W, strain MKK1, active compounds read low",0.739
same,normalized growth,"locus YOR329C, strain SCD5, active compounds read low",0.943
same,normalized growth,"locus YPL031C, strain PHO85, active compounds read low",0.776
same,normalized growth,"locus YPL153C, strain RAD53, active compounds read low",0.789
same,normalized growth,"locus YPL204W, strain HRR25, active compounds read low",0.774
same,normalized growth,"locus YPL209C, strain IPL1, active compounds read low",0.945
same,normalized growth,"locus YPL256C, strain CLN2, active compounds read low",1.05
same,normalized growth,"locus YPR025C, strain CCL1, active compounds read low",0.95
same,normalized growth,"locus YPR106W, strain ISR1, active compounds read low",0.945
same,normalized growth,"locus YPR111W, strain DBF20, active compounds read low",0.968
same,normalized growth,"strain NNK1, active compounds read low",0.969
same,normalized growth,"strain TSCII, active compounds read low",0.914
